Experimental data taken from ChEMBL document CHEMBL5058541.

Target: Bromodomain-containing protein 4 (Homo sapiens) (UniProt O60885)
Conditions: Compound concentration 20.0 uM, Protein concentration 2.0 uM, Result type QC Liability

| Compound | ΔTm |
| --- | --- |
| O=C(NCCCN1CCOC1=O)c1cnc(NCc2cc(Br)ccc2Br)nc1NC1CCCC1 | 0 c |
| CS(=O)(=O)N1CCCC(NC(=O)[C@H](CCC2CCCCC2)NC(=O)c2ccc(CNC(=O)c3cnc4ccccn34)cc2)C1 (stereo partly drawn) | 0.345 c |
| CN(C)C(=O)c1ccc(-c2cc(C(=O)N[C@@H]3CCc4ccccc43)no2)cc1O | -0.51 c |
| CN(c1ncccc1CNc1ccnc(-c2nc3c(F)c(Cl)ccc3[nH]2)n1)S(C)(=O)=O | -0.76 c |

Target: T1, Transcription intermediary factor 1-alpha (Homo sapiens) (UniProt O15164)
T1 sequence (whole entry): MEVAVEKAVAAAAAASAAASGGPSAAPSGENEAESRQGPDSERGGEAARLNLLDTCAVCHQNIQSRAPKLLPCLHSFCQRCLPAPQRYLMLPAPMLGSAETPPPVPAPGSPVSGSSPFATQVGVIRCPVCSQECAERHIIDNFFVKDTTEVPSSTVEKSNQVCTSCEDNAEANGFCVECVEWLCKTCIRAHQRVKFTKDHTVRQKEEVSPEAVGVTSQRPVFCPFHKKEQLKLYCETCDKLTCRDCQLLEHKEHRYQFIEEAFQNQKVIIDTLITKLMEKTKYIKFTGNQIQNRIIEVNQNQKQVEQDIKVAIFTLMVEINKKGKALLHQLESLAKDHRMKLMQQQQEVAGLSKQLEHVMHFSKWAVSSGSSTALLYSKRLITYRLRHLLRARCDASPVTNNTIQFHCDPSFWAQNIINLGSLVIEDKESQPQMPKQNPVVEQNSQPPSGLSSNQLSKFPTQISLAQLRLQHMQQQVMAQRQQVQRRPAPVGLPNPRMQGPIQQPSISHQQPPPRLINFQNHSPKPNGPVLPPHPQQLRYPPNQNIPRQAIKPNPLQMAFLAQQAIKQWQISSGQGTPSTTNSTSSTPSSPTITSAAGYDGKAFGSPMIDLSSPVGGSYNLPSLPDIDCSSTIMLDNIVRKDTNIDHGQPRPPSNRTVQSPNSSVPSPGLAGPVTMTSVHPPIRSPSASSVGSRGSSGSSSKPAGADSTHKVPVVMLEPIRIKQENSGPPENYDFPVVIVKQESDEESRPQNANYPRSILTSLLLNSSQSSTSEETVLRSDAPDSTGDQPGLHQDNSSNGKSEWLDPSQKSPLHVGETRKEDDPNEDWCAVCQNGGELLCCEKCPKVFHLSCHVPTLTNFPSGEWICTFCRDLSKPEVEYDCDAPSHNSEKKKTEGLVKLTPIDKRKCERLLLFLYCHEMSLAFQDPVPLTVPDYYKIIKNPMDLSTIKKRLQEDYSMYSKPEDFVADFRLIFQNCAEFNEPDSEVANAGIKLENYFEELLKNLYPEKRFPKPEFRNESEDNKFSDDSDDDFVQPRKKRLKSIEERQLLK
Conditions: Compound concentration 20.0 uM, Protein concentration 2.0 uM, Result type QC Liability

| Compound | ΔTm |
| --- | --- |
| O=C(NCCCN1CCOC1=O)c1cnc(NCc2cc(Br)ccc2Br)nc1NC1CCCC1 | 0 c |
| CS(=O)(=O)N1CCCC(NC(=O)[C@H](CCC2CCCCC2)NC(=O)c2ccc(CNC(=O)c3cnc4ccccn34)cc2)C1 (stereo partly drawn) | 0.0818 c |
| CN(C)C(=O)c1ccc(-c2cc(C(=O)N[C@@H]3CCc4ccccc43)no2)cc1O | -0.594 c |
| CN(c1ncccc1CNc1ccnc(-c2nc3c(F)c(Cl)ccc3[nH]2)n1)S(C)(=O)=O | -0.07 c |
